# ALOX12 inh – ALOX12 (human) lipoxygenase inhibition. Potency, µM (highest dose often 108 µM), for the others: top-dose activity change, negative = inhibition, hits mostly inhibitors. P18054. purified 12hLO, xylenol orange hydroperoxide absorbance. hit rate 1.1% among 580,000. AID 1671190
# Target sequence (P18054 whole entry, looked up): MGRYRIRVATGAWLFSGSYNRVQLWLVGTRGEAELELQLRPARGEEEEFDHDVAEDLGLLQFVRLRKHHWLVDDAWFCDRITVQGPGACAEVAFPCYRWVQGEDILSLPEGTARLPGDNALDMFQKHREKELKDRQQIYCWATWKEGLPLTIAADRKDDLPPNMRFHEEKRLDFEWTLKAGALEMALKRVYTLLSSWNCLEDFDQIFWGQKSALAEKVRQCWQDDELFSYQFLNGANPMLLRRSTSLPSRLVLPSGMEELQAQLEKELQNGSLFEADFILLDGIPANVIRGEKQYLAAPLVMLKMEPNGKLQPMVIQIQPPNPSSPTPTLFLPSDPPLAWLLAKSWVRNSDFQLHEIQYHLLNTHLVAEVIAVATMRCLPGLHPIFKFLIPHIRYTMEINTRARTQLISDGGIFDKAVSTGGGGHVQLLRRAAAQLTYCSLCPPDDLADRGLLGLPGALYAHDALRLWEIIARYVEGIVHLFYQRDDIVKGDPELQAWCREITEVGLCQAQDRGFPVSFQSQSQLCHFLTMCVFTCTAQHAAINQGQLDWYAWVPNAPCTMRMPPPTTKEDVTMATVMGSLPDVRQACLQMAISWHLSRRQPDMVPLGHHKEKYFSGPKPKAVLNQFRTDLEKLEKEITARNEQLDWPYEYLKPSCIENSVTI
#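 Hydroperoxide product was detected by ferrous iron/xylenol orange as the 573 to 405 nm absorbance ratio. Arachidonic acid at 40 uM (final) was turned over for 30 min at room temperature by 150 nM human 12hLO, pH 7.0 Hepes buffer, after 15 min compound preincubation.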
# ELG1 DNA repair – ELG1-dependent DNA repair inhibition; AID 504467; hit rate 2.3% among 330,000; HEK293T ELG1-luciferase reporter, luminescence, 16 h; DNA damage induced by 5-fluorouridine; Potency, µM (highest dose often 46.1 µM), for inactives: top-dose activity change, negative = inhibition, most hits filed as inhibitors; also: nearly all actives have a fitted effect of over 55% in size
#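 HEK293T cells expressing luciferase-tagged ELG1 (2,000/well) received 5-Fluorouridine plus compound or DMSO for 16 hr at 37 °C. Luciferase was read by ONE-Glo luminescence after 30 min at room temperature.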
# DT40 TDP1 no CPT – qHTS for Inhibitors of human tyrosyl-DNA phosphodiesterase 1 (TDP1): qHTS in cells in absence of CPT. DT40 Tdp1-/- hTDP1 cells, no CPT, ATP luminescence, 48 h. hit rate 15% among 420,000. Potency, µM (doses to about 46.2 µM), for inactives: top-dose activity change, negative = growth inhibition, actives largely listed as inhibitors; also: nearly all actives have a fitted effect of over 55% in size
#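 DT40 Tdp1-/-;hTDP1 cells, no CPT (DMSO vehicle only), 400 cells/well; compounds pin-transferred; ≥48 hr, 37 °C; CellTiter-Glo 30 min RT dark, luminescence read.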
# RORg inh – ROR gamma (mouse) transcription inhibition; P51450; Drosophila S2 Gal4-RORgamma UAS-luciferase reporter, 20 h; Potency, µM (highest dose often 53.6 µM), without a hit: at the highest dose activity change, negative = inhibition, actives largely listed as inhibitors; hit rate 5.4% among 310,000; AID 2551; also: nearly all actives have a fitted effect of over 60% in size
#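 Drosophila S2 cells stably expressing Gal4-DBD/mouse RORγ fusion under metallothionein promoter plus UAS-luciferase; compound 1 h, then 700 uM CuSO4 induction for 20 h at ambient temperature; inhibition read as reduced luminescence.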
# TDP1 cell CPT – growth inhibition of DT40 Tdp1-/-;hTDP1 cells with camptothecin (screen for TDP1 inhibitors); chicken DT40 Tdp1-/-;hTDP1 cells + 20 nM CPT, ATP luminescence, 48 h; Potency, µM (top dose mostly 46.2 µM), for inactives: top-dose activity change, negative = growth inhibition, most hits filed as inhibitors; hit rate 12% among 420,000; also: nearly all actives have a fitted effect of over 55% in size
#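 Chicken DT40 Tdp1-/- cells stably complemented with human TDP1 were seeded at 400 cells/well in medium containing 20 nM camptothecin, exposed to pin-transferred compounds, and grown at 37 °C for at least 48 hr. Viability was read as ATP luminescence.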
# VP16 counter – inhibits Gal4-VP16 luciferase reporter, ROR gamma counter-screen. Potency, µM (top dose mostly 53.6 µM), inactives show top-dose activity, negative = inhibition, usual class: inhibitors. hit rate 3.5% among 310,000. Drosophila S2 Gal4-VP16 UAS-luciferase, luminescence, 20 h;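 also: Gal4-VP16 expression switched on by copper sulfate through the metallothionein promoter; nearly all actives have a fitted effect of over 50% in size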
# * marks the source's active call; other numbers are inactive results; i = inactive; ? = inconclusive; / = no result shown; ! = not active in a repeat; [ ] = another dose, or the depositor's remark. Only some compounds are listed: those with a hit (about 15% of all), similar ones and a draw of the others. Calls follow the shape of the dose curve; as a rule, active = well fitted curve in the direction sought with a large enough effect; inconclusive = small, poorly fitted or top-dose-only effect, or another doubt; inactive = no such curve, though single readings can be large; an effect the other way counts as inactive or inconclusive. % is scaled to controls: 0 for no effect and ±100 for the full control effect; potency is read from the fitted curve at half-maximal effect.
SMILES,ALOX12 inh,ELG1 DNA repair,DT40 TDP1 no CPT,RORg inh,TDP1 cell CPT,VP16 counter
O=C(NCc1cccc(C(F)(F)F)c1)c1cccc2c1C(=O)c1ccc(N3CCC(Cc4ccccc4)CC3)cc1S2(=O)=O,/,?,7.31µM*,/,?,/
Cc1nc2ccc(S(=O)(=O)NCc3ccccc3)cc2s1,12.9%,/,/,/,/,/
CSc1ccc(C(O)c2ncc(-c3cccc(F)c3)[nH]2)cc1 (configuration not stated),-11.6%,/,?,/,14.6µM*,/
O=C(O)Cn1ccc2cc(OCc3cccc(-c4ccc(F)cc4F)c3)cnc21,35.5µM*,/,/,/,/,/
Cc1ccc(SCCNC(=S)NC2CC2)cc1,-52.3%,/,/,/,/,/
O=C(N1CCC[C@H]1c1nc(-c2ccccc2Cl)no1)C1(c2ccccc2)CC1,-5.8%,/,/,/,/,/
CC(C)c1nc2cc(NC(=O)c3ccc[nH]c3=O)ccc2o1,-2.1%,/,/,/,/,/
CCCc1ccc(O)c(N=Cc2cc(Br)cc(OCC)c2O)c1,?,?,2.59µM*,7.08µM*,3.66µM*,12.6µM*
O=C(c1ccc2c(c1)CCN2S(=O)(=O)c1ccc(Cl)cc1)N1CCN(c2ccccc2F)CC1,-13.4%,/,16.4µM*,/,20.6µM*,/
COC(=O)C1=CN(CC(=O)N(C)c2ccccc2)S(=O)(=O)N=C1C,4.8%,/,/,/,/,/
CC(C)c1cc(N)n[nH]1,33.7%,/,/,/,/,/
Cc1cccc(NC(=S)NC(C)(C)CC(C)(C)C)c1,?,?,18.4µM*,2.24µM*,-1.3%,8.91µM*
CC[C@](N)(CCC(=O)O)C(=O)O,2.82µM*!,/,18.8µM*!,-23.8%,-2.1%,?
S=C(NCCSc1ccc(Cl)cc1)NC1CCCC1,28.2µM*,/,/,/,/,/
COc1ccc(OCc2nnc(SCC(=O)Nc3ccc(C)cc3)o2)cc1,-3.8%,0.0%,-16.8%,-12.5%,7.7%,-0.9%
Cc1cccc(N2CCN(c3ccc4cc(S(=O)(=O)N5CCCCC5)ccc4n3)CC2C)c1 (configuration not stated),-18.0%,-4.1%,16.4µM*,-15.7%,11.6µM*,0.5%
CCN1C(=O)[C@@H]2[C@@H](c3ccc(-c4ccc(OC)cc4)cc3)N3CCCC[C@@]3(C(=O)OC)[C@@H]2C1=O,?,?,16.4µM*,/,25.9µM*,/
O=C(O)/C=C/c1cc(F)ccc1F,5.6%,/,/,/,/,/
COc1ccc(C)cc1NC(=O)C(Sc1nnc(-c2cccs2)o1)c1ccccc1 (configuration not stated),8.0%,10.0%,-7.4%,?,-2.2%,0.1%
CCOc1ccc(C2Nc3c(C)cccc3-c3cc(C)nn32)cc1 (configuration not stated),-11.0%,/,?,/,20.6µM*,/
CCOc1ccc(C(=O)NCCc2sc(-c3ccc(OC)cc3)nc2C)cc1,12.3%,/,/,/,/,/
Cc1c(Cl)cccc1NC(=O)Cn1ccn2nc(-c3ccccc3)c(CO)c2c1=O,-26.1%,/,/,/,/,/
O=C(NCCN1CCOCC1)c1ccc2c(c1)N(Cc1ccc(Cl)cc1)C(=O)CS2,?,11.4%,?,19.7%,?,6.2%
CN(C)CCCN(C(=O)c1ccco1)c1nc2c(F)cc(F)cc2s1,-2.9%,15.2%,20.6µM*,9.9%,?,-3.4%
COc1ccc(N2CC(C(=O)N3CCC(C(=O)NCCCc4ccccc4)C3)NC2=O)cc1 (configuration not stated),12.0%,/,/,/,/,/
SMILES,ALOX12 inh,ELG1 DNA repair,DT40 TDP1 no CPT,RORg inh,TDP1 cell CPT,VP16 counter
CCCN1C(=O)/C(=C\C=C2/Sc3ccccc3N2CC)SC1=S,/,5.0%,/,-3.9%,/,7.4%
O=C(Nc1ccc(S(=O)(=O)N2CCCC2)cc1)c1ccccc1,-0.7%,-12.5%,23.1µM*,/,-28.2%,/
O=C(Nc1ccc(N2CCN(C(=O)c3ccco3)CC2)c(Cl)c1)c1cc2ccccc2o1,4.1%,5.17µM*,8.2µM*,?,4.11µM*,-17.1%
COc1ccc(CNC(=O)c2nc(-c3nn(-c4ccc(C)cc4)c(=O)n(C)c3=O)no2)cc1,-8.4%,/,/,/,/,/
O=C(/C=C/c1ccc(Cl)cc1)N1CCN(c2ccc([N+](=O)[O-])c(N3CCOCC3)c2)CC1,-2.7%,18.4µM*,?,?,?,?
CCC(CC)CC1CN2CCc3cc(OC)c(OC)cc3C2CC1(O)CC (configuration not stated),-0.9%,/,8.2µM*,/,8.2µM*,/
Cc1ccc(OCc2nnc(SCC(=O)CC(=O)Nc3ccccc3)o2)cc1,-6.5%,0.1%,-8.8%,12.6µM*,-22.8%,?
Cc1cc(=S)c2ccccc2[nH]1,?,-16.3%,-14.8%,-9.9%,?,2.6%
COCc1ccc2c(c1)c(OC(C)(C)C(=O)N(C)C)nn2Cc1ccccc1,3.5%[176 µM],/,/,/,/,/
Cc1ccccc1C(=O)NCc1ccc2c(c1)CCN2C(=O)c1ccccc1,?,/,10.3µM*,/,13µM*,/
Cc1nn(C)c2nc(N3CCCCC3CN3CCOCC3)sc12 (configuration not stated),-4.7%,/,/,/,/,/
CC(=O)Nc1cccc(-c2nnc(SCC(=O)c3cc([N+](=O)[O-])ccc3Br)o2)c1,-4.3%,/,5.17µM*,/,5.17µM*,/
Cc1ccc(-n2cc(CNC(C)c3cnn(C)c3C)c(-c3ccc(F)cc3)n2)cc1 (configuration not stated),10.8%,-5.6%,2.91µM*,?,5.17µM*,-29.0%
Cc1ccc(/C=C/C(=O)N2CCc3ccccc32)o1,?,?,13µM*,-19.7%,6.51µM*,?
O=C(CC[C@H]1NC(=O)c2ccccc2NC1=O)Nc1n[nH]c(CCc2ccccc2)n1,50.3%,/,/,/,/,/
Cc1ccsc1C(=O)N(Cc1ccco1)C1CC1,-1.7%,/,/,/,/,/
N#Cc1ccc(Oc2cccc(C(=O)OCC(=O)c3ccccc3)c2)cc1C#N,-22.9%,/,/,/,/,/
COc1ccc(-c2ccc(C(=O)Nc3cccc(C(F)(F)F)c3)c3occc23)c(C)c1,?,/,20.6µM*,/,23.1µM*,/
CCOC(=O)Cc1csc(SCC(=O)Nc2cccc(C#N)c2)n1,-9.8%,-19.6%,-28.2%,21.0%,-6.8%,5.1%
COc1ccc(CC(=O)n2c(CC#N)nc3ccccc32)cc1OC,426.9%,-13.7%,-18.3%,11.2µM*,-13.4%,?

# Source: PubChem (National Center for Advancing Translational Sciences (NCATS))
